Bioassay records as filed in PubChem.
HP1b binding inh: inhibitors of HP1-beta chromodomain binding to methylated histone tails; Potency, µM (series often up to 114 µM), most hits filed as inhibitors; P83916; AlphaScreen HP1-beta / biotin-H3K9me3 peptide binding; actives 0.56% (n = 390,000); further: nearly all actives have a fitted effect of over 70% in size
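Compound inhibition of the preformed complex between 50 nM HP1-beta and 50 nM biotinylated H3K9me3 peptide was read by AlphaScreen. Buffer was PBS pH 7.4 with 0.01% Tween-20. Incubations ran 30 min at room temperature, with 10 ug/mL donor/acceptor beads.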
PI5P4Ka inh: inhibitors of human PI5P4K alpha; PI5P4Kalpha enzyme, ADP-Glo luminescence, 60 min; hits give low values; max response, %; actives 1.2% (n = 330,000); active means max response of -50% or lower; inconclusive means between -30% and -50%; inactive means -30% or higher; further: value at the top dose of about 77 µM
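Controls without substrate or without enzyme flank wells where PI5P4Kalpha converts substrate using 5 microM ATP (final). Incubation lasts 60 minutes at room temperature; ADP formed is read by ADP-Glo luminescence.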
JMJD2A Tudor: JMJD2A Tudor domain (human) inhibition | Potency, µM (doses to about 114 µM), actives largely listed as inhibitors | AlphaScreen JMJD2A-Tudor / H3K4me3 peptide binding | AID 504339 | O75164 | actives 4.4% (n = 390,000); further: nearly all actives have a fitted effect of over 50% in size
BAZ2B inh: blocks human BAZ2B | AID 504333 | actives 4.4% (n = 360,000) | Potency, µM (top dose mostly 114 µM), most hits filed as inhibitors | Q9UIF8 | AlphaScreen BAZ2B-H3K14Ac peptide displacement; further: nearly all actives have a fitted effect of over 60% in size
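Inhibition is scored as reduced AlphaScreen emission. The BAZ2B/b-H3(5-23)K14Ac complex (50 nM each) in PBS pH 7.4, 0.01% Tween-20 meets compound (up to 110 uM) for 30 min at RT before bead addition.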
G9a inh-1: blocks human histone lysine methyltransferase G9a | Q96KQ7 | G9a H3K9 monomethylation, AlphaScreen, 2 h | Potency, µM (titrated, usually from 102 µM), usual class: inhibitors | actives 8.8% (n = 350,000) | AID 504332; further: nearly all actives have a fitted effect of over 75% in size
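AlphaScreen read-out: biotin-H3K9 peptide (500 nM) methylation by 20 nM enzyme with 20 uM SAM, 2 h at room temperature after 15 min compound preincubation; anti-monomethyl H3K9 antibody plus donor/acceptor beads, 10 min dark.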
PLK1 PBD inh: inhibitors of human PLK1 polo-box domain binding. P53350. Plk1 PBD binding of FITC phosphopeptide, fluorescence polarization. Potency, µM, hits mostly inhibitors. actives 2.8% (n = 360,000); further: series mostly up to about 57 µM; nearly all actives have a fitted effect of over 65% in size
G9a inh-2: inhibits human G9a histone lysine methyltransferase, hit confirmation. shares compounds with JMJD2A Tudor. G9a H3K9 monomethylation, AlphaScreen, 2 h. Potency, µM, most hits filed as inhibitors. actives 89% (n = 370); further: nearly all actives have a fitted effect of over 65% in size
RGS4 confirm: confirmation of human RGS4 inhibitors; shares compounds with JMJD2A Tudor; RGS4 GAP activity, Transcreener GDP fluorescence polarization; Potency, µM, hits mostly inhibitors; actives 80% (n = 25); AID 602388
Of the large screens only hits and unclear results are named; the others gave an inactive call (follow-up assays come after a bar, where shown). A selection: hits, their analogues and other compounds. The true share with any hit is near 12%. Unless noted, the call rests on the fitted dose curve; in most records, active means well fitted curve in the direction sought with a large enough effect; inconclusive means small, poorly fitted or top-dose-only effect, or another doubt; inactive means no such curve, though single readings can be large; an effect the other way counts as inactive or inconclusive.

Cn1c(SCC(=O)NCc2ccccc2)nnc1-c1ccc(NC(=O)CCc2ccccc2)cc1	BAZ2B inh inconclusive, G9a inh-1 inconclusive | G9a inh-2 11
CNc1ncncc1-c1ccccc1C(F)(F)F	G9a inh-1 inconclusive (no result: HP1b binding inh, PI5P4Ka inh, JMJD2A Tudor, BAZ2B inh, PLK1 PBD inh) | RGS4 confirm 27
COc1ccc(N2CCC(CNC(=O)Nc3cccc(OC)c3)C2)cc1 (configuration not stated)	HP1b binding inh 16µM, JMJD2A Tudor 40µM, BAZ2B inh 32µM, G9a inh-1 inconclusive (no result: PI5P4Ka inh) | G9a inh-2 1.6
O=C(Nc1ncc2c(n1)-c1ccccc1CC2)c1ccc(Cl)cc1	JMJD2A Tudor inconclusive (no result: PI5P4Ka inh)
CCn1cnc2cc(NCc3ccc(C)cc3)ccc21	JMJD2A Tudor inconclusive, BAZ2B inh inconclusive, G9a inh-1 1.6µM (no result: PI5P4Ka inh) | G9a inh-2 4.5
COc1ccc(Br)cc1CNc1ccc(N2CCOCC2)cc1	HP1b binding inh inconclusive, JMJD2A Tudor 40µM, BAZ2B inh 28µM, G9a inh-1 inconclusive | G9a inh-2 3.2
COc1cccc(Cn2c(=O)cnc3cnc(N4CCOCC4)nc32)c1	none (no result: HP1b binding inh, PI5P4Ka inh, JMJD2A Tudor, BAZ2B inh, PLK1 PBD inh)
CC(C)c1ccc(OCC(=O)NCC(c2ccc(Cl)cc2)N2CCOCC2)cc1 (configuration not stated)	none (no result: PI5P4Ka inh, PLK1 PBD inh)
COC(=O)c1ccc(/C=N/N2CCN(Cc3ccccc3)CC2)cc1	G9a inh-1 inconclusive
Clc1ccc(/C=N/Nc2nnc(Cl)c3ccccc23)cc1	none (no result: PI5P4Ka inh)
O=S(=O)(c1ccc(Br)cc1)c1nnn2c1nc(Nc1cccc(C(F)(F)F)c1)c1sccc12	none (no result: PI5P4Ka inh, PLK1 PBD inh)
O=C(Nc1nc(-c2ccccn2)cs1)c1cccc(-n2cnnn2)c1	JMJD2A Tudor 79µM, BAZ2B inh 50µM | RGS4 confirm inconclusive
COc1ccccc1C(=O)Nc1ccc(-c2nnc(SCC(=O)O)n2C)cc1	JMJD2A Tudor 100µM, BAZ2B inh inconclusive, G9a inh-1 inconclusive | G9a inh-2 8
CCN(c1ccc(NC(=O)COC(=O)c2ccc(S(=O)(=O)N3CCCC3)cc2)cc1)C(C)C	G9a inh-1 inconclusive (no result: PI5P4Ka inh) | G9a inh-2 2.2
Cc1nn(-c2ccccn2)c2c1C(=O)C(Br)CC2 (configuration not stated)	HP1b binding inh inconclusive, PI5P4Ka inh inconclusive, JMJD2A Tudor 13µM, G9a inh-1 1.3µM, PLK1 PBD inh 3µM (no result: BAZ2B inh) | G9a inh-2 0.25
CCn1cnc2cc(NCc3nc4ccccc4n3C)ccc21	BAZ2B inh inconclusive, G9a inh-1 2.5µM (no result: PI5P4Ka inh) | G9a inh-2 inconclusive
O=C(CSc1ncn(-c2ccccc2)n1)Nc1nc2ccccc2s1	JMJD2A Tudor 45µM, G9a inh-1 inconclusive (no result: PI5P4Ka inh) | G9a inh-2 3.6
CCOc1ccccc1NC(=O)CSc1nccn1Cc1ccc(F)cc1	BAZ2B inh inconclusive (no result: PI5P4Ka inh, PLK1 PBD inh)
O=C(Cc1ccc(-c2ccccc2)cc1)NCCS(=O)(=O)N1CCN(c2cccc(Cl)c2)CC1	none (no result: PI5P4Ka inh, PLK1 PBD inh)
CC(=NNC(=O)CCC(=O)Nc1ccccc1Cl)c1ccco1	none (no result: BAZ2B inh, G9a inh-1)
C#CCOc1ccc(C2C3=C(CCCC3=O)N(CC(=O)O)C3=C2C(=O)CCC3)cc1Br	G9a inh-1 inconclusive
CC1CCN(S(=O)(=O)c2ccc(NC(=O)Cc3ccc(S(=O)(=O)N4CCOCC4)s3)cc2)CC1	none
CCOc1ccc(NC(=O)CC2S/C(=N/N=C3CCCCCC3)NC2=O)cc1 (configuration not stated)	none
CCOC(=O)c1ccc(S(=O)(=O)N2CCN(Cc3cc4c(cc3O)OCO4)CC2)cc1	G9a inh-1 0.4µM | G9a inh-2 0.89
Cc1ccc(C(=O)n2nc(C)c(S(=O)(=O)N3CCOCC3)c2C)cc1	none (no result: PI5P4Ka inh, PLK1 PBD inh)
Cc1ccc2oc(-c3ccco3)nc2c1	none
COc1c(CC=C(C)C)cc(C2CC(=O)c3c(O)cc(O)cc3O2)c(CC=C(C)C)c1O (configuration not stated)	JMJD2A Tudor inconclusive (no result: BAZ2B inh, G9a inh-1)
